# Compound activity: PubChem, National Center for Advancing Translational Sciences (NCATS)
# Nrf2 block: blocks Nrf2 signaling; Potency, µM (titrated, usually from 46 µM), inactives show at the highest dose activity change, negative = inhibition, actives largely listed as inhibitors; A549 ARE-Fluc reporter, luciferase luminescence, 18-24 h; 2.1% of 360,000 active; also: % is scaled to controls: 0 for no effect and ±100 for the full control effect; nearly all actives have a fitted effect of over 60% in size
#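 Nrf2 activity is the BugLite luminescence, read 15 min after reagent at room temperature, following CellTiter-Fluor cytotoxicity readout (30 min, 37C). Compound titrations were applied for 18-24 h to 5000 A549 ARE_Fluc cells/well in 5% FBS OPTI-MEM.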
# S2 tox: cell viability loss in ATXN counter-screen; S2 cells (HEK-293 line with an ATXN2-luciferase reporter) viability, CellTiter-Fluor protease fluorescence, 24 h; Potency, µM (titrated, usually from 56.7 µM), most hits filed as cytotoxic; 0.49% of 400,000 active; AID 651635; also: nearly all actives have a fitted effect of over 40% in size
# TGFb SMAD3 inh: TGF-b pathway inhibition | HepG2 CAGA-GFP TGF-b/SMAD3 reporter, GFP fluorescence, 18 h; TGF-beta stimulated, 500 pg/mL final | Potency, µM (titrated, usually from 46.1 µM), for inactives: at the top dose activity, negative = inhibition, actives largely listed as inhibitors | 1.2% of 410,000 active | AID 588855; also: % is scaled to controls: 0 for no effect and ±100 for the full control effect; nearly all actives have a fitted effect of over 65% in size
#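 Cell-based qHTS in HEPG2 carrying a CAGA-GFP Smad reporter; compounds added before 500 pg/mL final TGF-beta, 18 h incubation at 37 degrees C, GFP fluorescence quantified per cell by imaging cytometry.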
# HepG2 viability: kills HepG2 cells in TGF-b inhibitor counter-screen; HepG2 CAGA-GFP viability, ATP luminescence, 18 h; Potency, µM (doses to about 46.1 µM), for inactives: at the top dose activity change, negative = cytotoxicity, actives largely listed as cytotoxic; 0.76% of 410,000 active
#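 CellTiter-Glo luminescence gave cytotoxicity after 18 hours at 37 degrees C. The cells were HepG2 CAGA-GFP in 1% FBS DMEM, stimulated with 500 pg/mL TGF-beta after compound addition. %Activity was normalised to no-cell wells (complete cell-killing) and DMSO (no toxicity), and curves were fitted and classified.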
# ATXN2 expr inh: ATXN2 expression inhibition; AID 1745845; HEK-293 ATXN2-luciferase reporter, luminescence, 24 h; 0.72% of 360,000 active; Potency, µM (highest dose often 57 µM), without a hit: at the highest dose activity change, negative = inhibition, most hits filed as inhibitors; also: % is scaled to controls: 0 for no effect and ±100 for the full control effect; nearly all actives have a fitted effect of over 55% in size
#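 qHTS (up to 57 uM final) was run with 24 h compound exposure of reporter cells at 37 °C. Each well was multiplexed: SteadyGlo luminescence measured ATXN2-luciferase expression after a fluorogenic Gly-Phe-AFC viability readout (25 uM final).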
# A549 viability: A549 cytotoxicity, counter-screen for Nrf2 inhibitors; A549 ARE-Fluc cells, CellTiter-Fluor viability, 18-24 h; 0.16% of 390,000 active; Potency, µM (doses to about 46 µM), for the others: at the top dose activity change, negative = cytotoxicity, actives largely listed as inhibitors; AID 504648; also: % is scaled to controls: 0 for no effect and ±100 for the full control effect
#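 Cytotoxicity counterscreen: CellTiter-Fluor fluorescence was measured in A549 ARE_Fluc cells after 18-24 h of compound exposure in a concentration series. The subsequent BugLite luminescent read reports ARE-luciferase activity.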
# Numbers without * were called inactive; i = inactive; ? = inconclusive; . = not tested or not shown. Only some compounds are listed: those with a hit (about 3.8% of all), similar ones and a draw of the others. Calls follow the shape of the dose curve; as a rule, active = well fitted curve in the direction sought with a large enough effect; inconclusive = small, poorly fitted or top-dose-only effect, or another doubt; inactive = no such curve, though single readings can be large; an effect the other way counts as inactive or inconclusive. Potency is read from the fitted curve at half-maximal effect.
SMILES,Nrf2 block,S2 tox,TGFb SMAD3 inh,HepG2 viability,ATXN2 expr inh,A549 viability
CN1C(=O)c2ccccc2Sc2ccc(NC(=O)NCc3cccc(Cl)c3)cc21,?,.,10µM*,-57%,.,1%
COc1cc2c(cc1OC)/C(=C/C(=O)N1CCOCC1)NC(C)(C)C2,.,i,?,2%,0%,-7%
COc1ccc(C[C@H]2CN3C(=NC[C@@H]3Cc3ccc(O)cc3)N2C[C@H](C)NC(=O)c2ccc(C)c(Br)c2)cc1,?,22µM*,22µM*,18µM*,?,?
CN(C(=O)CCc1nc(-c2ccccc2F)no1)c1ccc(Cl)cc1,1%,i,-7%,-16%,2%,0%
Cc1ccc(NC(CNS(=O)(=O)c2ccc(Cl)cc2)c2ccccc2)cc1 (stereo not given),?,i,?,-83%,?,?
CCOC(=O)CN1C(=O)S/C(=C\c2ccc(-c3ccc(C(=O)O)c(Cl)c3)o2)C1=O,-7%,i,12%,6%,-47%,?
Cc1ccc(S(=O)(=O)N2CCCCC2)cc1NC(=O)CSc1ncccn1,9%,i,-4%,-3%,-9%,14%
CCOC(=O)c1c(NC(=O)COC(=O)c2cccnc2OCC)sc(C(=O)N(CC)CC)c1C,15µM*,?,0%,0%,?,-25%
CCc1c(O)cc(O)c(C(=O)c2ccc(OCCN3CCOCC3)c(OC)c2)c1CC(=O)N(CCOC)CCOC,.,.,.,.,1.1µM*,.
Cc1ccc(C)c(-c2ccc(=O)n(Cc3ccc(F)cc3Cl)n2)c1,-19%,?,13µM*,-21%,-20%,3%
CCC(C(=O)N1CCN(c2cc(Cl)ccc2C)CC1)n1nc(C)c2sc3ccccc3c2c1=O (stereo not given),?,.,28%,-2%,.,-25%
COCCCNC(=S)Nc1ccc(CC(=O)O)cc1,5%,i,1%,-2%,-4%,1%
CCc1nn(CC(=O)Nc2ccc(C)c(F)c2)c(=O)c2cc3cc(C)ccc3n12,?,i,-5%,-5%,11%,15%
Fc1cccc(Cl)c1C1Nc2cccc3cccc(c23)N1,-21%,?,?,-20%,.,-9%
COc1ccc(-n2c(C)cc(/C=N/Nc3nnc(C)n3N)c2C)cc1,-5%,?,3.5µM*,5µM*,-13%,5%
Cc1cccc(C(=O)Nc2cccc(C(=O)OCc3cc(=O)n4nc(C5CC5)sc4n3)c2)c1,.,?,-33%,-10%,6%,-6%
CN1Cc2c(N3CCOCC3)nc(SCc3ccccc3)c(C#N)c2CC1(C)C,.,i,2%,-27%,-15%,12%
O=S1(=O)C2CC3CCC2(CN1Cc1cccc(F)c1)O3 (stereo not given),21%,.,-4%,1%,.,2%
S=C(NC1CCCCC1)N1CCN(C2CCCCC2)CC1,-1%,i,?,18µM*,-8%,13%
COc1cccc(/C=N/NC(=O)CNC(=O)C2COc3ccccc3O2)c1O (stereo not given),1%,i,-14%,-4%,8.9µM*,8%
Cc1cccc(C)c1NC(=O)CN1CCN(CC(=O)NCC2(N3CCCCC3)CCCCC2)CC1,6%,i,14%,-33%,-6%,-9%
C#CCOCCOCCOCCNc1nc(N2CCN(C(=O)CCCCCCCCCCNC(=O)[C@@H](CCSC)n3cc(CCO)nn3)CC2)nc(N2CCN(C(=O)CCCCCCCCCCNC(=O)[C@H](CCCN=C(N)N)n3cc(C[C@@H](C)CC)nn3)CC2)n1,?,16µM*,?,-80%,?,?
CCCNC(=S)Nc1ccc(F)cc1F,12µM*,i,-1%,-2%,-11%,1%
O=C(N/N=C/c1cn(-c2cccs2)nc1-c1ccccc1)c1ccccc1O,?,?,11µM*,-47%,0%,?
CCN(CC)S(=O)(=O)c1cccc(NC(=O)C2CC(=O)N(c3ccc4c(c3)OCCO4)C2)c1 (stereo not given),23µM*,i,-14%,1%,-1%,-14%
CC1CCN(S(=O)(=O)c2cccc(C(=O)NCC3CCCO3)c2)CC1 (stereo not given),13µM*,i,-15%,-8%,-11%,2%
